Measurements from PubChem BioAssay (NCI).
“And” between values parts separate entries of the source, which are not always exact repeats. Equal values may be shown once. About 83,000 compounds went through this panel and 20% of them were active in at least one assay; those are over-represented in the sample as a whole.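 Assay: single dose, 48 h. Readout: percent growth (0 = no net growth; negative = cell death). Active: <10.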 The source made the active and inactive calls.

Test system: MDA-MB-468 breast
Assay: NCI-60 one-dose screen, 48 h (100 = growth as untreated, 0 = no growth, -100 = all killed)
Details: 10 µM unless noted

| SMILES | growth |
| --- | --- |
| CC1(C)CN(CCNc2nccc(-c3c(-c4cccc(O)c4)nc4sccn34)n2)S(=O)(=O)N1 | 81% (inactive) |
| CCCCCCCCCCCCCCCCCBr | 99.8% (inactive) |
| CCO/C=N/C1=C(C#N)C(c2ccc(F)cc2)c2sc3c(F)cccc3c2O1 (stereo not given) | 27.2% (inactive) |
| CN(C)CC(O)c1ccc(/C=C/c2ccc(Cl)cc2)cc1 (stereo not given) | -84.4% (active) |
| CN1[C@@H]2CC[C@H]1/C(=C\c1ccccc1)C1=C2[C@@H](c2ccccc2)C(C#N)=C(N)O1 | 50.3% (inactive) |
| N#C/C(=C\c1ccc2ccccc2c1)c1cc2ccccc2[nH]1 | 30.5% (inactive) |
| O=C(CCCCCn1c2ccccc2c2c3c(c4c5ccccc5[nH]c4c21)C(=O)N(O)C3=O)N1CCOCC1 | 3.68% (active) |
| COC1OC2COC(c3ccccc3)OC2C(=O)C1NC(=O)c1ccccc1 (stereo not given) | 113% (inactive) |
| Cn1cccc1/C=C1/SC(=S)N(CCc2ccc(O)cc2)C1=O | 10.3% (inactive) |
| O=C(N/N=C\c1ccc(Cl)cc1Cl)c1ccncc1 | 110% (inactive) |
| NC(=O)c1cccc(N2Cc3ccccc3OC3=C2C(=O)c2c(O)ccc(O)c2C3=O)c1 | -21.4% (active) |
| O=C(Nc1cccc(Cn2c(=O)[nH]c3ccc(Oc4ncccn4)cc3c2=O)c1)c1ccc(Cl)cc1 | 16.8% (inactive) |
| C#Cc1ccc(C(=O)NCc2ccc(/C=C/C(=O)c3nccn3C)cc2)cc1 | 18% (inactive) |
| CC(C)(C)c1ccc(CC(=O)Nc2sc3c(c2C(N)=O)CCC(=O)C3)cc1 | -13.9% (active) |
| COc1ccc(/C=C/C(=O)c2cc(O)ccc2O)cc1 | 71.2% (inactive) |
| Cc1cc(NS(=O)(=O)c2ccc(N=Nc3cc(N=Nc4ccc(S(=O)(=O)Nc5cc(C)nc(C)n5)cc4)c4c(NC(=O)C(Cl)Cl)cccc4c3OC(=O)C(Cl)Cl)cc2)nc(C)n1 (tested in a mixture with another compound) | 103% (inactive) and 78.5% (inactive) |
| O=[N+]([O-])c1ccc(N=Nc2ccc(O)cc2O)cc1 | -4.48% (active) |
| COc1ccc2c(c1)NC1=C(C(=O)OC1)C2c1cc(OC)c2c(c1)OCO2 (stereo not given) | -5.15% (active) |
| COc1ccc(C(=O)/C=C/c2cccc([N+](=O)[O-])c2)c(OC)c1 | -3.24% (active) |
| Cc1[nH]c(N=Nc2ccccc2)nc1N=Nc1ccccc1 | 24.1% (inactive) |

| SMILES | growth |
| --- | --- |
| Nc1nc(N)c2c(n1)NC(c1cccc(Nc3ccnc4cc(C(F)(F)F)ccc34)c1)CC(c1ccc(Cl)cc1)=N2 (stereo not given) | 21.5% (inactive) |
| CCC(C)/C(=C\C#N)NCCCN/C(=C/C#N)C(C)CC (stereo not given) | 108% (inactive) |
| CC(C)OC1=C(Cl)C(=O)c2ccccc2C1=O | 69.1% (inactive) |
| CCOc1cc(Br)c(C(C)NC(=O)c2cccc(OC)c2)cc1OCC (stereo not given) | 52.6% (inactive) |
| C=C1C(=O)O[C@H]2[C@H]1CC/C(CNS(=O)(=O)c1ccc3ccccc3c1)=C\CC[C@@]1(C)O[C@@H]21 | -54% (active) |
| COc1cc(C2=N/C(=C\c3cc4ccccc4nc3Oc3ccccc3)C(=O)N2C(=N)N)cc(OC)c1OC | 67.9% (inactive) |
| CC(=O)/C(=C/c1ccc([N+](=O)[O-])cc1)C(=O)c1ccccc1 | 114% (inactive) |
| CN(N)c1nc2sc3c(c2c(=O)[nH]1)CCCC3 | 113% (inactive) |
| COc1ccc(/C=C(\C#N)n2nc3cccc(F)c3n2)cc1 | 100% (inactive) |
| N#Cc1c(N)[nH]c(S)c1C#N | 103% (inactive) |
| Clc1ccc(N/N=C/c2ccccn2)nc1 | -48.3% (active) |
| Cn1cc(-c2csc(-c3cn(C(=O)OC(C)(C)C)c4ccc(Br)cc34)n2)c2ccnc(Cl)c21 | 5.4% (active) |
| COc1cc2c(cc1O)CC[C@@H]1[C@@H]2CC[C@]2(C)[C@@H](OCCN(C)C)CC[C@@H]12 | 19.3% (inactive) |
| CC(C)=CCC[C@](C)(O)[C@H]1CC[C@]2(C)[C@@H]1CC[C@@H]1[C@@]3(C)CC[C@H](N)C(C)(C)[C@@H]3CC[C@]12C | 62% (inactive) |
| COc1ccc2nc3cc(Cl)ccc3c(NC(=O)CSc3ccc(Cl)cc3)c2c1 | -81.7% (active) |
| COc1cc(CN2CCC(N3CCCC3=O)c3ccccc32)cc(OC)c1OC (stereo not given) | 36.3% (inactive) |
| c1ccc(-c2nnc(Nc3ccc4c(c3)OCCO4)o2)c(NCc2ccncc2)c1 | -33.4% (active) |
| Nc1n[nH]c2cccc(C#Cc3cccc(C(=O)Nc4ccc(Cl)c(C(F)(F)F)c4)c3)c12 | 74.4% (inactive) |
| COc1ccc(OC)c(/C=C/c2nc(=S)n(-c3ccc(Cl)cc3)[nH]2)c1 | 38.8% (inactive) |
| CCN(CC)CCCC(Nc1c2ccc(Cl)cc2nc2ccc(OC)cc12)c1ccc(F)cc1 (stereo not given) | 90.5% (inactive) |
